About 790 (34%) of roughly 2,300 compounds were called active. The rule behind the calls is not given here. The list shows a part of the results. Measured potencies and affinities stand elsewhere.
Assay: THP-1 cell cytotoxicity, dose response, cytotoxicity control for non-replicating M. tuberculosis project (AID 489025)
Details: THP-1 cell viability; series mostly up to 40 µM

Compound | outcome
CCCCN(C/C=C/c1ccccc1OC)Cc1ccccc1 | inactive
COc1ccc(N2C(=O)CC(Sc3nc4ccccc4s3)C2=O)cc1OC (centres undefined) | inactive
CCOc1cccc2cc(C(=O)NC(C)c3ccccc3)c(=N)oc12 (centres undefined) | inactive
O=C(COc1cccc2ccccc12)Nc1ccc(Cl)cc1C(=O)O | inactive
O=C(NCc1cccs1)c1cc(-c2ccc(O)cc2)on1 | inactive
O=C(OCC(=O)N1CCCCC1)c1cc2ccccc2cc1O | inactive
Cc1cccc(NC(=O)CO/N=C/c2ccc3c(c2)OCO3)c1 | inactive
O=C(NCc1cccs1)c1ccc(Br)o1 | inactive
Cc1csc(NC(=O)c2cc([N+](=O)[O-])cc([N+](=O)[O-])c2)n1 | inactive
O=C(CN1CCN(c2ccc([N+](=O)[O-])cc2)CC1)Nc1ccccn1 | inactive
O=C(Nc1ncccn1)c1ccc([N+](=O)[O-])o1 | inactive
COc1cccc(COC(=O)c2sc3nc4n(c(=O)c3c2C)CCC4)c1OC | inactive
O=C(N/N=C/c1ccc(OC(=O)c2ccco2)cc1)c1ccccn1 | inactive
O=C(Nc1ccc(-c2nc3ccccc3c(=O)o2)cc1)c1ccco1 | inactive
CC(C)(C)/C(O)=C/c1nc2ccccc2oc1=O | inactive
O=C1N/C(=N\c2ccccn2)SC1Cc1ccc(Cl)cc1 (centres undefined) | inactive
CO/N=C/CC(=O)c1ccc(OC)cc1 | inactive
COc1ccc(/C(=N/O)C(C)(C)NO)cc1 | inactive
Cc1cc2nc(CSc3ccc(Cl)cc3)cc(=O)n2[nH]1 | inactive
CSCCC(=O)N1CCCC(N2CCN(c3cccc(C(F)(F)F)c3)CC2)C1 (centres undefined) | inactive
CCC(C)c1ccc(OCCn2ccnc2)cc1 (centres undefined) | inactive
C/C(=C\C(=O)c1ccncc1)Nc1ccccc1O | inactive
CCOC(=O)c1ccc(NC(=O)CCSCCc2ccccn2)cc1 | inactive
Cc1ccc(OCCCCc2c(C)n[nH]c2C)cc1 | inactive
CC1CCc2c(sc3nc(CSc4ncn[nH]4)[nH]c(=O)c23)C1 (centres undefined) | inactive

Compound | outcome
CC1CC(C)CN(CCOCCSc2ccc(Cl)cc2)C1 (centres undefined) | inactive
Cc1cc(Cl)ccc1NNC(=O)c1cccs1 | inactive
O=C(c1ccccc1)c1nc[nH]c1C(=O)Nc1ccccc1 | inactive
CN(C)CCC(=O)N1c2ccccc2Sc2ccc(Cl)cc21 | inactive
O=S1(=O)N=C(N/N=C/C=C/c2ccccc2)c2ccccc21 | inactive
COc1ccc(OCc2n[nH]c(=S)o2)cc1 | inactive
CCCCn1c(N)c(-c2nc3ccccc3o2)c2c([N+](=O)[O-])nn(CC)c(=O)c21 | inactive
CCOCC(=O)Nc1ccc(C)c(Cl)c1 | inactive
CSC1=N/C(=C\c2ccc(Br)o2)C(=O)S1 | inactive
Cc1ccc(-c2nnc(C)c(N3CCCC3)n2)cc1 | inactive
O=C(CN1CCN(c2ccccc2O)CC1)Nc1ccc2c(c1)CCC2 | inactive
CCOc1ccc(OCCSc2ccc(S(=O)(=O)N3CCN(C)CC3)cn2)cc1 | inactive
Cc1cc2cc(CNC(=O)COc3ccccc3)ccc2n1C | inactive
CC(C)c1ccc(OCC(=O)NCc2ccccc2)cc1 | inactive
Cc1cc(C(=O)N/N=C/C=C/c2ccccc2)c(C)o1 | inactive
Cc1cccc(NC(=O)c2cc3ccccc3o2)c1 | inactive
NC(=O)COC(=O)c1sc2ccccc2c1Cl | inactive
COc1ccc(NC(=O)c2cc3ccccc3o2)cc1 | inactive
Cc1nonc1C(=O)N/N=C/c1ccc([N+](=O)[O-])o1 | inactive
O=C(Nc1ccc(Cl)c(Cl)c1)O/N=C/c1ccncc1 | inactive
O=C(NC1CC2CCC1C2)C1COc2ccccc2O1 (centres undefined) | inactive
O=C(NCc1ccccc1)c1cc2ccccc2oc1=O | inactive
O=C(NCCc1cccc(Cl)c1)c1cc2ccccc2oc1=O | inactive
O=C(O)c1ccc(-n2nc(C(F)(F)F)c3c2CCCC3)cc1 | inactive
O=C(COc1ccc2ccccc2c1)Nc1ccncc1 | inactive

Compound | outcome
S=c1[nH]cnc2sc(-c3ccccc3)cc12 | inactive
CCOC(=O)c1csc(COc2ccccc2Cl)n1 | inactive
Clc1ccccc1OCc1nnc(-c2ccccc2)o1 | inactive
CCn1c(-c2ccco2)nc2ccccc21 | inactive
COc1cccc(COC(=O)CCNC(=O)c2ccc(Br)cc2)c1OC | inactive
CC(=O)c1ccc(NC(=O)C(Cc2ccccc2)n2cccc2)cc1 (centres undefined) | inactive
Cc1cc(NC(=O)COc2ccccc2)ccc1Cl | inactive
CCOc1cc(-c2nnc(NC(=O)c3ccco3)o2)cc(OCC)c1OCC | inactive
O=C(Nc1nnc(C2=COCCO2)o1)c1ccc(Cc2ccccc2)cc1 | inactive
Cc1ccsc1C(=O)OCC(=O)Nc1nnc(-c2ccccc2)o1 | inactive
O=C(NC1CCCC1)c1cc(-c2cccs2)on1 | inactive
Cc1cc(C)c(OCC(=O)Nc2nnc(-c3ccco3)o2)c(C)c1 | inactive
CCc1ccc(NC(=O)CCc2ccc(C)o2)cc1 | inactive
C=CCn1c(O)c(C(C)=Nc2ccc(C(=O)OCC)cc2)c(=O)[nH]c1=O | inactive
Oc1ccc2cc(Br)ccc2c1CN1CCCC1 | inactive
Cc1ccc(S(=O)(=O)NCC(=O)OCCOc2cccc(Cl)c2)cc1 | inactive
O=C(Nc1nnc(-c2ccccc2Cl)o1)c1cccnc1 | inactive
O=C(Nc1nnc(-c2ccccc2Cl)o1)c1ccco1 | inactive
CC(C)OC(=O)c1cc(C(=O)c2cc(Cl)ccc2O)coc1=N | inactive
COc1c[nH]n(C2CCCCC2)c(=O)c1=O | inactive
Cc1ccc(N=N/C(=C\O)C(=O)c2ccncc2)cc1 | inactive
O=C(NNC1CC(=O)N(c2ccccc2)C1=O)c1ccco1 (centres undefined) | inactive
NC(=O)N/N=C/c1ccccc1OC(=O)c1cc2ccccc2oc1=O | inactive
Cc1ccc(C(=O)N2N=C(CC(C)C)CC2(O)C(F)(F)F)o1 (centres undefined) | inactive
Cn1nnc(NC(=O)COc2ccc(C3CCCCC3)cc2)n1 | inactive

Compound | outcome
Cc1cc(O)c(-c2cc(O)c(C)cc2O)cc1O | inactive
COc1ccc(-c2nnc(NC(=O)C3=COCCO3)o2)cc1 | inactive
COc1ccc(-c2nnc(SCC(C)C)o2)cc1 | inactive
Cc1ccn2nc(S(=O)(=O)Nc3c(F)cccc3F)nc2n1 | inactive
COc1cccc(NC(=O)c2ccc(-c3ccc([N+](=O)[O-])cc3)o2)c1 | inactive
CC(=O)Nc1ccc(NC(=O)c2cc([N+](=O)[O-])cc([N+](=O)[O-])c2)cc1 | inactive
COc1ccc(CNC(=O)c2cc3cccc(O)c3oc2=N)cc1 | inactive
CCOC(=O)COc1ccc2c(=O)c(-c3ccccc3OC)coc2c1 | inactive
COC(=O)COc1ccc(-c2nn(C)c(=O)c3ccccc23)cc1 | inactive
O=C(CNC(=O)c1ccco1)OCc1ccc(C(=O)Oc2ccccc2)cc1 | inactive
CCOC(=O)CC(=O)Nc1ccc(C(=O)OCC)cc1 | inactive
CCOC(=O)c1ccc(NC2OC(=O)c3ccccc32)cc1 (centres undefined) | inactive
c1ccc(C2=Nc3ccccc3OC2)cc1 | inactive
Cc1ccnc(NC(=O)CCc2c[nH]c3ccccc23)c1 | inactive
C/C(=N\Nc1ccc(Cl)cc1)c1ccccn1 | inactive
COc1cc(/C=N/NC(=O)c2ccccn2)ccc1OC(=O)c1cccs1 | inactive
O=C(N/N=C/c1ccccn1)c1ccccc1 | inactive
O=C(N/N=C/c1ccccn1)c1cccc(S(=O)(=O)Nc2ccccc2Cl)c1 | inactive
O=C(CCc1c[nH]c2ccccc12)Nc1ncccc1O | inactive
CC(C)c1ccc(/C=N/NC(=O)c2ccccn2)cc1 | inactive
COc1cccc(/C=N/N2C(=O)CSC2=S)c1O | inactive
CCCC(C)C(=O)Nc1ccc(Cl)cn1 (centres undefined) | inactive
O=[N+]([O-])c1ccc(N2CCCCCC2)c2nonc12 | inactive
CC1CCCN(CCC(=O)c2ccc(Br)cc2)C1 (centres undefined) | inactive
C/C(=N\Nc1cccc2cccnc12)c1ccccn1 | inactive

Compound | outcome
CC(OC(=O)c1ccc2c(=O)n3c(nc2c1)CCCCC3)C(=O)Nc1ccc(Cl)cn1 (centres undefined) | inactive
CCOC(=O)c1cc(-c2csc(COc3ccccc3)n2)on1 | inactive
COc1cc(Cl)cc(/C=N/NC(N)=O)c1O | inactive
O=C(N/N=C/c1cn[nH]c1-c1ccccc1)c1ccco1 | inactive
Cn1cccc1/C=N/NC(=O)c1ccco1 | inactive
Cc1occc1C(=O)N/N=C/c1ccc[nH]1 | inactive
O=C(OCc1ccc([N+](=O)[O-])cc1)c1cc2ccccc2oc1=O | inactive
Cc1cccc(NC(=O)c2cc3ccccc3oc2=O)c1 | inactive
COc1ccccc1/C=C/C=N/NC(=O)c1ccncc1 | inactive
Cc1cc(C)n(-c2ccc(C(=O)OCC(=O)Nc3cc(Cl)ccc3[N+](=O)[O-])cc2)n1 | inactive
COc1ccc(OC(=O)C2CC(=O)N(c3ccc(C)cc3)C2)cc1 (centres undefined) | inactive
O=C(COC(=O)c1cccs1)NCCC1=CCCCC1 | inactive
CCCCN(C)C(=O)c1cc2cc3ccc(OC)cc3nc2s1 | inactive
CN(CC(=O)Nc1ccc(C#N)cc1)Cc1ccc(Cl)c(Cl)c1 | inactive
Cc1ccnc(NC(=O)COc2ccc3c(c2)CCC3)c1 | inactive
Cc1cccnc1NC(=O)COc1ccc2oc3c(c2c1)CCCC3 | inactive
O=C(O)COc1ccc2occ(C(=O)c3ccccc3)c2c1 | inactive
O=C(N/N=C/c1ccc([N+](=O)[O-])s1)c1ccncc1 | inactive
O=C(N/N=C\c1ccco1)c1cncc(Br)c1 | inactive
CC(=O)N1N=C(c2ccccc2)OC1c1ccc([N+](=O)[O-])s1 (centres undefined) | inactive
Cc1onc(-c2ccccc2)c1C(=O)Nc1nnc(COc2ccc(Cl)cc2)s1 | inactive
CC(/C=C/c1ccco1)=N/NC(=O)c1ccc(C)nc1 | inactive
CNC(=S)N1CCN(c2c(F)cc3c(=O)c(C(=O)O)cn(C4CC4)c3c2OC)CC1C (centres undefined) | inactive
O=C(Oc1ccc(F)cc1)c1ccc2c(=O)n3c(nc2c1)CCC3 | inactive

Source: PubChem BioAssay AID489025 (Southern Research Specialized Biocontainment Screening …, 2010)
